{"source": "PubChem BioAssay (NCI)", "note": "Several values for one entry are separate records, joined by “and”; a condition that tells them apart may be missing. Identical values can stand only once. About 83,000 compounds went through this panel and 20% of them were active in at least one assay; those are over-represented in the sample as a whole.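 Assay: single dose, 48 h. Readout: percent growth (0 = no net growth; negative = cell death). Active: <10.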 Activity calls are given as the source filed them. Where a SMILES comes first, the peptide text is derived from it.", "data": [{"tested_on": "ACHN renal", "assay": "NCI-60 one-dose screen, 48 h (100 = growth as untreated, 0 = no growth, -100 = all killed)", "details": "10 µM unless noted", "values": [{"molecule": "NC(Cc1c[nH]c2ccccc12)C(=O)O", "note": "(stereo not drawn)", "growth": "99.8% (inactive) and 100% (inactive)"}, {"molecule": "CC(C)NC(=O)N/C=C(\\C#N)C(N)=O", "growth": "94.8% (inactive)"}, {"molecule": "CC(=O)OCC1OC(OC(C)=O)C(OC(C)=O)C(OC(C)=O)C1OC(C)=O", "note": "(stereo not drawn)", "growth": "96.4% (inactive) and 105% (inactive)"}, {"molecule": "Cc1cc(-c2ccc(N=Nc3ccc4c(S(=O)(=O)O)cc(S(=O)(=O)O)c(N)c4c3O)c(C)c2)ccc1N=Nc1ccc2c(S(=O)(=O)O)cc(S(=O)(=O)O)c(N)c2c1O", "growth": "91.6% (inactive)"}, {"molecule": "COc1ccc(C(=O)CC(c2ccccc2)C(C#N)c2ccccc2)cc1", "note": "(stereo not drawn)", "growth": "88.8% (inactive)"}, {"molecule": "Cc1ccc(=O)[nH]n1", "growth": "114% (inactive) and 108% (inactive)"}, {"molecule": "O=C1C=C(Nc2ccccc2)c2ccccc2C1=O", "growth": "30.1% (inactive) and 92.8% (inactive)"}, {"molecule": "CN1CNC(=O)NC1", "growth": "113% (inactive) and 107% (inactive)"}, {"molecule": "COc1cc(C(O)C2C(=O)OCC2C2(c3ccc4c(c3)OCO4)SCCCS2)cc(OC)c1OC", "note": "(stereo not drawn)", "growth": "103% (inactive)"}, {"molecule": "O=C(O)/C=C\\C(=O)Nc1cccc2ccccc12", "growth": "90.5% (inactive) and 99.2% (inactive)"}, {"molecule": "NN1CCOC(c2ccccc2)C1", "note": "(stereo not drawn)", "growth": "99.1% (inactive)"}, {"molecule": "c1ccc(-c2nc3ccccc3s2)cc1", "growth": "87.1% (inactive)"}, {"molecule": "NC(Cc1ccccc1)C(=O)NC(Cc1ccccc1)C(=O)O", "note": "(stereo not drawn) (H-Phe-Phe-OH; configuration not given here)", "growth": "103% (inactive)"}, {"molecule": "COc1ccc2cc1Oc1ccc(cc1)C[C@H]1c3cc(c(OC)cc3CCN1C)Oc1c(OC)c(OC)cc3c1[C@H](C2)N(C)CC3", "growth": "74.1% (inactive)"}, {"molecule": "Oc1ccc(Cc2ccccc2Cl)c(O)c1", "growth": "92% (inactive)"}, {"molecule": "CN(C)c1ccc(/C=C\\C(=O)c2ccccc2)cc1", "growth": "99.4% (inactive) and 101% (inactive)"}, {"molecule": "c1ccc2c(c1)OC1OC2Oc2ccccc21", "growth": "101% (inactive)"}, {"molecule": "NC1CCC(C(=O)O)CC1", "note": "(stereo not drawn)", "growth": "106% (inactive) and 105% (inactive)"}, {"molecule": "CC1(C)COC(=S)N1", "growth": "97.5% (inactive)"}, {"molecule": "C/C(=C\\c1ccccc1)c1ccccn1", "growth": "105% (inactive)"}, {"molecule": "CCN(CCNS(C)(=O)=O)c1ccc(N)c(C)c1", "growth": "27.9% (inactive) and 76.2% (inactive)"}, {"molecule": "O=CN1CCCCC1", "growth": "109% (inactive)"}, {"molecule": "CCCCOC(=O)/C=C\\C(=O)NC(N)=O", "growth": "61.3% (inactive)"}, {"molecule": "CC[C@H](CC[C@@H](C)[C@H]1CC[C@H]2[C@@H]3CC=C4C[C@@H](O)CC[C@]4(C)[C@H]3CC[C@]12C)C(C)C", "growth": "94.4% (inactive) and 103% (inactive)"}, {"molecule": "N#CC(C#N)N=Nc1ccc(Cl)cc1", "growth": "26.9% (inactive)"}, {"molecule": "O=C1OC(C(O)C(O)CO)C(O)=C1O", "note": "(stereo not drawn)", "growth": "105% (inactive) and 103% (inactive)"}, {"molecule": "CCCCCCCCCCCCCCCCC(C(=O)O)C(O)(CC(=O)O)C(=O)O", "note": "(stereo not drawn)", "growth": "96.8% (inactive) and 28.4% (inactive)"}, {"molecule": "CC(C)C(C)(C)c1ccc(O)cc1", "growth": "112% (inactive)"}, {"molecule": "OCC1OC(O)C(O)C(O)C1O", "note": "(stereo not drawn)", "growth": "99.9% (inactive)"}, {"molecule": "CC1CCC2(OC1)OC1CC3C4CC=C5CC(O)CCC5(C)C4CCC3(C)C1C2C", "note": "(stereo not drawn)", "growth": "93.5% (inactive)"}, {"molecule": "O=C(/C=C/c1ccccc1)c1ccccc1", "growth": "107% (inactive)"}, {"molecule": "O=c1[nH]cnc2c1ncn2C1OC(CO)C(O)C1O", "note": "(stereo not drawn)", "growth": "116% (inactive) and 109% (inactive) and 105% (inactive)"}, {"molecule": "Nc1ccc2c(O)cc(S(=O)(=O)O)cc2c1", "growth": "95.8% (inactive) and 92.8% (inactive)"}, {"molecule": "CC1CCC2(C(=O)O)CCC3(C)C(=CCC4C5(C)CCC(O)C(C)(C)C5CCC43C)C2C1C", "note": "(stereo not drawn)", "growth": "57.7% (inactive) and 76.2% (inactive)"}, {"molecule": "CC1CCC(C(C)C)C(NNC(N)=O)C1", "note": "(stereo not drawn)", "growth": "110% (inactive)"}, {"molecule": "CC(=O)Nc1ccc(S(N)(=O)=O)cc1", "growth": "103% (inactive) and 93.3% (inactive)"}, {"molecule": "Cc1cc2ccccc2cn1", "growth": "107% (inactive) and 102% (inactive)"}, {"molecule": "C#CCOC(=O)Nc1ccccc1", "growth": "114% (inactive)"}]}]}
